# PubChem BioAssay (NCI)
# Values joined by “and” are separate entries in the source; they are usually repeats but may differ in a detail not shown here. Equal entries are not always repeated. This is part of a sample that, as a whole, favours compounds with a hit. Of some 83,000 tested, about 20% had one in any assay.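 For each line, cells grew in 96-well plates with the test compound present at a single concentration for 48 hours.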 Unmarked numbers belong to inactive results. Active and inactive are the calls of the source. How the source made its calls: active means growth percent below 10; inactive means the rest.
# Assays:
# Experiment in all cases: NCI-60 one-dose screen, 48 h (100 = growth as untreated, 0 = no growth, -100 = all killed)
# [1] = test system: SK-MEL-2 melanoma; details: 10 µM unless noted
# [2] = test system: EKVX NSCLC; details: 10 µM unless noted
# [3] = test system: SN12C renal; details: 10 µM unless noted
# [4] = test system: UO-31 renal; details: 10 µM unless noted
# [5] = test system: TK-10 renal
# [6] = test system: ACHN renal; details: 10 µM unless noted
# [7] = test system: CAKI-1 renal; details: 10 µM unless noted
# [8] = test system: A498 renal; details: 10 µM unless noted
# [9] = test system: CCRF-CEM leukemia; details: 10 µM unless noted
# [10] = test system: MOLT-4 leukemia; details: 10 µM unless noted
# [11] = test system: SR leukemia; details: 10 µM unless noted
# [12] = test system: RPMI-8226 leukemia; details: 10 µM unless noted
# [13] = test system: OVCAR-8 ovarian; details: 10 µM unless noted
# [14] = test system: OVCAR-5 ovarian; details: 10 µM unless noted
# [15] = test system: OVCAR-4 ovarian; details: 10 µM unless noted
# [16] = test system: SK-OV-3 ovarian; details: 10 µM unless noted
# [17] = test system: IGROV1 ovarian; details: 10 µM unless noted
# [18] = test system: OVCAR-3 ovarian; details: 10 µM unless noted
# [19] = test system: HS 578T breast; details: 10 µM unless noted
# [20] = test system: NCI/ADR-RES ovarian; details: 10 µM unless noted
compound,measurement,setting,value
Cc1[nH]n(-c2ccccc2)c(=O)c1C=NC(=S)C(N)=S,growth,[1],109%
same,growth,[2],103%
same,growth,[3],105%
same,growth,[4],85.2%
same,growth,[5]; 10 µM unless noted,125%
same,growth,[6],100%
same,growth,[7],97.2%
same,growth,[8],93.8%
same,growth,[9],94.1%
same,growth,[10],102%
same,growth,[11],89.9%
same,growth,[12],94.6%
same,growth,[13],99.9%
same,growth,[14],109%
same,growth,[15],104%
same,growth,[16],96%
same,growth,[17],112%
same,growth,[18],108%
same,growth,[19],92.1%
same,growth,[20],101%
CC1(C)OC2C(CO)OC(n3ccc(=O)[nH]c3=O)C2O1 (stereo not drawn),growth,[1],96.6%
same,growth,[2],104%
same,growth,[3],90.1%
same,growth,[4],88%
same,growth,[5]; 10 µM unless noted,87.2%
same,growth,[6],104%
same,growth,[7],101%
same,growth,[8],75.9%
same,growth,[9],101%
same,growth,[10],92.3%
same,growth,[11],99.7%
same,growth,[12],103%
same,growth,[13],91.8%
same,growth,[14],104%
same,growth,[15],115%
same,growth,[16],99.3%
same,growth,[17],101%
same,growth,[18],107%
same,growth,[19],91.8%
same,growth,[20],105%
CCCCN(C=S)CCCC,growth,[1],91.8%
same,growth,[2],103%
same,growth,[3],97.5%
same,growth,[4],93.5%
same,growth,[5]; 10 µM unless noted,98.4%
same,growth,[6],95.7%
same,growth,[7],95.2%
same,growth,[8],91.4%
same,growth,[9],95.7%
same,growth,[10],91.4%
same,growth,[11],91.9%
same,growth,[12],101%
same,growth,[13],95%
same,growth,[14],102%
same,growth,[15],112%
same,growth,[16],88.6%
same,growth,[17],107%
same,growth,[18],108%
same,growth,[19],97.1%
same,growth,[20],107%
O=C(c1ccccc1O)N1CCCC1,growth,[1],92.9%
same,growth,[2],97.5%
same,growth,[3],102%
same,growth,[4],91.9%
same,growth,[5]; 10 µM unless noted,96.5%
same,growth,[6],94.4%
same,growth,[7],94.8%
same,growth,[8],91.9%
same,growth,[9],100%
same,growth,[10],98.6%
same,growth,[11],99.5%
same,growth,[12],94.8%
same,growth,[13],99.3%
same,growth,[14],98.9%
same,growth,[15],109%
same,growth,[16],95.8%
same,growth,[17],103%
same,growth,[18],110%
same,growth,[19],111%
same,growth,[20],101%
OCCNc1ccccc1,growth,[1],103%
same,growth,[2],111%
same,growth,[3],108%
same,growth,[4],90.9%
same,growth,[5]; 10 µM unless noted,101%
same,growth,[6],108%
same,growth,[7],96.7%
same,growth,[8],99.1%
same,growth,[9],105%
same,growth,[10],101%
same,growth,[11],93.2%
same,growth,[12],105%
same,growth,[13],102%
same,growth,[14],107%
same,growth,[15],101%
same,growth,[16],105%
same,growth,[17],110%
same,growth,[18],105%
same,growth,[19],101%
same,growth,[20],100%
C=CC(C)(C)n1cc(C2=C(O)C(=O)C(c3cn(C(C)(C)C=C)c4ccccc34)=C(O)C2=O)c2ccccc21,growth,[1],95.9%
same,growth,[2],87.2%
same,growth,[3],101%
same,growth,[4],74.1%
same,growth,[5]; 10 µM,92.7%
same,growth,[5]; 100 µM,-99.2% (active) and -100% (active)
same,growth,[6],94.4%
same,growth,[7],89.7%
same,growth,[9],78.5%
same,growth,[10],88.7%
same,growth,[11],71.6%
same,growth,[12],104%
same,growth,[14],122%
same,growth,[15],92.4%
same,growth,[16],94.3%
same,growth,[17],99.5%
same,growth,[18],107%
same,growth,[20],97.5%
COc1cccc(C(=O)NNC(=O)c2cccc3ccccc23)c1,growth,[1],107%
same,growth,[2],106%
same,growth,[3],108%
same,growth,[4],97%
same,growth,[5]; 10 µM unless noted,120%
same,growth,[6],106%
same,growth,[7],102%
same,growth,[8],105%
same,growth,[9],104%
same,growth,[10],98.8%
same,growth,[11],113%
same,growth,[12],105%
same,growth,[13],105%
same,growth,[14],125%
same,growth,[15],109%
same,growth,[16],100%
same,growth,[17],131%
same,growth,[18],121%
same,growth,[19],114%
same,growth,[20],107%
CCC(C)c1c(N)n(S(=O)(=O)c2ccc(C)cc2)oc1=O (stereo not drawn),growth,[1],107%
same,growth,[2],121%
same,growth,[3],106%
same,growth,[4],89.5%
same,growth,[5]; 10 µM unless noted,101%
same,growth,[6],99.9%
same,growth,[7],96.5%
same,growth,[8],113%
same,growth,[9],112%
same,growth,[10],109%
same,growth,[11],107%
same,growth,[12],100%
same,growth,[13],96.6%
same,growth,[14],99.1%
same,growth,[15],109%
same,growth,[16],113%
same,growth,[17],88.7%
same,growth,[18],118%
same,growth,[19],130%
same,growth,[20],120%
